The panel holds about 83,000 compounds, 20% with a hit somewhere; the sample as a whole holds those more often.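 Cell lines were cultured in 96-well plates, exposed to a single compound concentration, and assessed for percent growth 48 hours later.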 A number with no mark means an inactive call. Calls of active or inactive are those of the source. How the source made its calls: active means growth percent below 10; inactive means the rest.
Legend:
Assay in all cases: NCI-60 one-dose screen, 48 h (100 = growth as untreated, 0 = no growth, -100 = all killed)
Conditions in all cases: 10 µM unless noted
DU-145 prostate = system: DU-145 prostate
K-562 leukemia = system: K-562 leukemia
MALME-3M melanoma = system: MALME-3M melanoma
MDA-MB-231 breast = system: MDA-MB-231 breast
RXF 393 renal = system: RXF 393 renal
SF-268 CNS = system: SF-268 CNS
SF-295 CNS = system: SF-295 CNS
SF-539 CNS = system: SF-539 CNS
UACC-257 melanoma = system: UACC-257 melanoma
M14 melanoma = system: M14 melanoma

Structure (SMILES)	growth (DU-145 prostate)	growth (K-562 leukemia)	growth (MALME-3M melanoma)	growth (MDA-MB-231 breast)	growth (RXF 393 renal)	growth (SF-268 CNS)	growth (SF-295 CNS)	growth (SF-539 CNS)	growth (UACC-257 melanoma)	growth (M14 melanoma)
N[C@H]1CN(C(=O)c2cc3cc(Br)c(F)c(F)c3[nH]2)C[C@@H]1O	112%	104%	101%	92%	103%	88.5%	104%	96%	-76.6% (active)	97.2%
CN(C)CCCC(C#N)c1ccccc1 (stereo not given)	122%	99.1%	131%	112%	115%	114%	110%	–	104%	104%
C=C[C@@H]1C[C@H](O)Cc2cc(F)ccc2N1	102%	102%	91.7%	96.1%	106%	94%	101%	108%	96.1%	97%
COC(=O)[C@]12CC[C@@H](C)[C@H](C)[C@@H]1C1=CC[C@@H]3[C@@]4(C)C(C=O)=C[C@@](C)(COC(=O)c5ccco5)[C@@H]4[C@H](O)C[C@@]3(C)[C@]1(C)CC2	-74.3% (active)	2.92% (active)	-63.6% (active)	-47.4% (active)	-63% (active)	2.92% (active)	-76.2% (active)	-62.6% (active)	–	-23.3% (active)
CCN(CC)c1ccc(/C=C2\Oc3ccc(O)c(I)c3C2=O)cc1	87%	12.5%	63.4%	65.8%	63%	71.4%	68.9%	58.3%	80.6%	28.7%
Nc1cccc(-c2nc3sccn3c2-c2ccnc(NCCCNS(=O)(=O)c3cccc4ccccc34)n2)c1	47.9%	22.6%	62.2%	39.5%	57.4%	49.2%	38.3%	65.9%	47.9%	43.8%
COc1c2occc2c(OC)c2c(=O)c(-c3cc(-c4ccc(F)cc4)c(C#N)c(N)n3)c(C)oc12	30.3%	19.5%	88.8%	30%	44.4%	35.5%	56.5%	67.7%	–	70.6%
O=C(Nc1ccncc1)C(=O)c1cn(S(=O)(=O)c2ccc(Cl)cc2)c2ccccc12	27.7%	22.2%	31.7%	45.7%	25%	41.8%	13.1%	9.27% (active)	75.9%	17.7%
O=c1cc(Cc2ccc([N+](=O)[O-])cc2)[nH]c(=O)[nH]1	119%	111%	99.9%	110%	109%	106%	122%	–	109%	104%
COc1ccc(/C=C/c2c(C(C)=O)c(C)nc3ccccc23)cc1	97.7%	52.4%	101%	82.8%	86.6%	97.5%	85.3%	–	64.7%	99.2%
CC(C)OC(=O)N1CCOCC1	104%	123%	94.7%	90.8%	116%	99.7%	113%	–	97.1%	–
COc1ccc(NC(=O)c2cc(OC)c(OC)c(OC)c2)cc1O	36.6%	27.7%	46.5%	58.5%	46.4%	44.1%	35.5%	21.5%	58.2%	36%
CCOC(=O)CC(=O)OC	118%	103%	114%	121%	114%	111%	110%	95.7%	96.9%	96.1%
COc1ccc(CNCCCN2C(=O)c3ccc4c5c(ccc(c35)C2=O)C(=O)N(CCCNCCCCNCCCN)C4=O)c(OC)c1OC	36.9%	6.82% (active)	-72.5% (active)	28%	7.45% (active)	17%	31.4%	1.73% (active)	-83.3% (active)	5.46% (active)
Cn1c2ccc(Br)cc2c2c3c(c4c5ccccc5[nH]c4c21)C(=O)N(O)C3=O	-71.1% (active)	-8.92% (active)	-85% (active)	-74.1% (active)	-99.5% (active)	-45.7% (active)	–	-92.6% (active)	-33.7% (active)	–
CN(C)CCCN(c1nc(C(Cl)(Cl)Cl)ns1)c1nc(C(Cl)(Cl)Cl)ns1	75%	0.874% (active)	44.8%	39.4%	36.8%	34.3%	–	73.2%	19.8%	-19% (active)
O=S(=O)(NCCNc1nccc(-c2c(-c3ccc(O)cc3)nc3sccn23)n1)c1cccc2ccccc12	115%	91.4%	100%	110%	104%	99%	–	100%	94.4%	–
Cc1cc(C)n(-c2nnc3n2N=C(c2ccc(-c4ccccc4)cc2)CS3)n1	66.2%	6.94% (active)	43.5%	51.1%	5.5% (active)	56.7%	–	38.7%	53.7%	30%
COc1cc(/C=C/C(=O)c2cccc(-n3cc(-c4cc(OC)c(OC)c(OC)c4)[nH]c3=O)c2)cc(OC)c1OC	12.5%	0.136% (active)	28.9%	35.4%	-79.5% (active)	20.9%	–	-86.1% (active)	37.2%	-0.87% (active)
COc1cc(Nc2nc(N[C@H]3CCCC[C@@H]3N)nc3cc[nH]c(=O)c23)cc(OC)c1	41.7%	24.6%	91.6%	38.4%	10.9%	48.1%	–	-3.04% (active)	7.33% (active)	40.2%
CCCOC(=O)n1cccc1	108%	115%	147%	99%	102%	98.4%	122%	–	102%	101%
CC1(C)C(=O)/C(=C\c2ccc(C(F)(F)F)cc2)C[C@]2(C)[C@H]3CC[C@@H]4[C@H]5[C@H](C(=O)/C=C/c6ccc(C(F)(F)F)cc6)CC[C@]5(CO)CC[C@@]4(C)[C@]3(C)CC[C@@H]12	109%	86.9%	96.2%	98.4%	103%	89.7%	–	93.7%	101%	93.1%
COc1ccc(C2C=C(c3ccc(Cl)cc3)N=C3SC=C(C)N32)c(Br)c1 (stereo not given)	-31.5% (active)	5.84% (active)	43.6%	58.2%	-7.69% (active)	43.4%	–	37.3%	39.4%	28.3%
CN(C)c1ncnc2c1ccn2C1OC(CO)C(O)C1O (stereo not given)	3.87% (active)	50.4%	133%	0.0846% (active)	67.9%	40.1%	–	67.8%	111%	–
O=S(=O)(NCCNc1nccc(-c2c(-c3ccc(F)cc3)nc3sccn23)n1)c1ccc(F)cc1	75.9%	56.7%	76.8%	78.4%	70%	79.2%	–	102%	102%	73.7%
COc1cc(C2CC(c3ccc4c(c3)OCO4)=NN2C(C)=O)cc(OC)c1OC (stereo not given)	13.7%	18.2%	23.3%	61.3%	7.22% (active)	52.7%	-7.31% (active)	–	66.5%	29.3%
NC(=N\N=C/c1ccc(O)cc1)/C(N)=N\N=C/c1ccc(O)cc1	63%	23.7%	65.3%	64.8%	105%	58.4%	29.2%	–	85.4%	39.5%
COc1ccc(NC(=O)CSc2nc(-c3ccc(OC)c(OC)c3)cc(-c3cc(OC)c(OC)c(OC)c3)n2)cc1	112%	95.7%	128%	91.9%	101%	102%	126%	–	111%	102%
COc1ccc(OC)c(C2OC(c3ccc4ccccc4c3O)=NN2C(C)=O)c1 (stereo not given)	77.8%	31.3%	43.8%	91.1%	53.1%	80.3%	–	65.5%	57.6%	54.6%

From PubChem BioAssay (NCI)
